Inconclusive results are not listed. A number with no mark means an inactive call. The call rests on the fitted dose curve.
experiment: A High-Content qHTS Against Drug Library for the Identification of Small Molecules that Inhibit DYT1 Early Onset Primary Dystonia-Associated Cell Pathology (AID 1645839); settings: HEK293 Flp-In EGFP-delE TorsinA, punctate imaging, 48 h; series mostly up to 46.1 µM; % pathology change, negative = correction: at the top concentration
Method in brief: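 Induced EGFP-delE TorsinA cells are imaged after 48 h of compound treatment. Punctate fusion-protein distribution gives the %pathology value, while nuclei counts flag toxicity. Wild-type EGFP-hTOR1A cells define the normal pattern.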

Row | Structure (SMILES) | % pathology change, negative = correction
1 | ClCc1cccc(Cl)c1 | -11.4%
2 | CN1C[C@@H](NS(=O)(=O)N(C)C)C[C@@H]2c3cccc4c3c(cn4C)C[C@H]21 | -20.5%
3 | C#C[C@]1(O)CC[C@H]2[C@@H]3CCC4=CC(=O)CCC4=C3C=C[C@@]21CC | 2.12%
4 | CNC(=O)Oc1cccc2ccccc12 | -15.8%
5 | CCCOC(=O)Cc1ccc(OCC(=O)N(CC)CC)c(OC)c1 | 2.95%
6 | CN(C)CCc1c[nH]c2cccc(O)c12 | 11.9% [at 91.7 µM]
7 | NC1(c2ccccc2)CCCCC1 | 2.53% [at 91.7 µM]
8 | CC(C)=CCN1CC[C@@]2(C)c3cc(O)ccc3C[C@@H]1[C@@H]2C | 2.25% [at 91.7 µM]
9 | Oc1c(Br)cc(Br)cc1Br | -4.37%
10 | COc1cc(C[C@@H](C)N)c(OC)cc1Br | -0.278% [at 104 µM]
11 | C[C@@H]1CN(C2CCC(C#N)(c3ccc(F)cc3)CC2)CC[C@]1(C(=O)O)c1ccccc1 (stereo not given in full) | -41.4%
12 | CCCC[N+]1(C)[C@@H]2CC(OC(=O)[C@H](CO)c3ccccc3)C[C@H]1[C@@H]1O[C@@H]12 (stereo not given in full) | -0.897%
13 | CC1N=C(N)OC1c1ccccc1 (stereo not given) | -4.13% [at 91.7 µM]
14 | CN(C)C(=O)Oc1cc(OC(=O)N(C)C)cc(C(O)CNC(C)(C)C)c1 (stereo not given) | 1.05%
15 | CCOC(C(=O)OCCN(C)C)(c1ccccc1)c1ccccc1 | -1.83%
16 | O=C(NC(=O)c1c(F)cccc1F)Nc1cc(Cl)c(OC(F)(F)C(F)C(F)(F)F)cc1Cl (stereo not given) | -6.16%
17 | C[N+]1(CCC(C(N)=O)(c2ccccc2)c2ccccc2)CCCCC1 | -3.13%
18 | c1cc2c(c(N3CCNCC3)c1)OCCO2 | 15.8%
19 | CCCCC1C(=O)NC(=O)N(C2CCCCC2)C1=O (stereo not given) | 0.818%
20 | CN1CCc2cc(Cl)c(O)cc2[C@H]2c3ccccc3CC[C@@H]21 | 0.274%

Source: PubChem BioAssay (NCATS)
